# Measured values as given in PubChem BioAssay (Tox21).
# Active and inactive are the calls of the source. Calls come from the whole dose curve; as a rule, active = well fitted curve in the direction sought with a large enough effect in the repeat runs; inconclusive = weak or mixed curves; inactive = flat fitted curve, though single readings scatter.
# Experiment: qHTS assay to test for compound auto fluorescence at 535 nm (green) in HEK293 cells (AID 720680)
# Conditions: green autofluorescence 485/535 nm; series mostly up to 91.3 µM
# % is set by controls: 0 for no effect and ±100 for the full control effect.
Structure (SMILES),outcome,"fluorescence, % of fluorescein"
N#Cc1c(Cl)cccc1Cl,inactive,–
CCC(C)n1c(=O)[nH]c(C)c(Br)c1=O (centres undefined),inactive,–
CCC(=O)c1ccccc1,inactive,–
CCOC(=O)N(C)C(=O)CSP(=S)(OCC)OCC,inactive,–
CCC1(c2ccccc2)C(=O)NC(=O)NC1=O,inactive,–
ClC(Br)Br,inactive,–
CCNc1nc(NC(C)C)nc(OC)n1,inactive,–
O=S(=O)(O)C(F)(F)C(F)(F)C(F)(F)C(F)(F)C(F)(F)C(F)(F)F,inactive,–
O=CNC(N1CCN(C(NC=O)C(Cl)(Cl)Cl)CC1)C(Cl)(Cl)Cl (centres undefined),inactive,–
C=C(C)CN(CC)c1c([N+](=O)[O-])cc(C(F)(F)F)cc1[N+](=O)[O-],inactive,–
CCC1(c2ccccc2)C(=O)N=C(O)NC1=O (centres undefined),inactive,–
COP(N)(=S)Oc1ccccc1C(=O)OC(C)C (centres undefined),inactive,–
CN1C[C@@H](NS(=O)(=O)N(C)C)C[C@@H]2c3cccc4c3c(cn4C)C[C@H]21,inactive,–
CCOP(=S)(Oc1cnc(C(C)(C)C)nc1)OC(C)C (centres undefined),inactive,–
Clc1cccc(N2CCNCC2)c1,inactive,–
CC(C)CP(=S)(S)CC(C)C,inactive,–
Cc1cc(C)nc(Nc2ccccc2)n1,inactive,–
CN(N=O)C(N)=O,inactive,–

Structure (SMILES),outcome,"fluorescence, % of fluorescein"
N#CC(Cl)(Cl)Cl,inactive,–
C#C[C@]1(O)C=C[C@H]2[C@@H]3CCC4=CC(=O)CC[C@@H]4[C@H]3CC[C@@]21CC,inactive,–
Nc1ccccc1Cl,inactive,–
Cc1cccc(C#N)c1,inactive,–
CN1CCC(O)(c2ccc(F)cc2)C(C(=O)c2ccc(F)cc2)C1 (centres undefined),inactive,–
ClCC(Cl)(Cl)Cl,inactive,–
CCC/C(=N\OCC)C1=C(O)CC(CC(C)SCC)CC1=O (centres undefined),inactive,–
Cc1cnc[nH]1,inactive,–
[O]=[Cd],inactive,–
CCOC(=O)NC(=S)Nc1ccccc1NC(=S)NC(=O)OCC,inactive,–
C=C(C)[C@@H]1CC=C(C=O)CC1,inactive,–
O=C(N[C@H]1CN2CCC1CC2)c1cc2ccoc2cn1,inactive,–
CNC(=O)O/N=C(\C)SC,inactive,–
O=NN1CCN(N=O)CC1,inactive,–
C[C@@H]1CN(C2CCC(C#N)(c3ccc(F)cc3)CC2)CC[C@]1(C(=O)O)c1ccccc1 (some centres undefined),–,0.0038% [at 18.6 µM] (inactive)
CCS(=O)(=O)CCSP(=O)(OC)OC,inactive,–
CC(CC(C#N)(c1ccccc1)c1ccccc1)N(C)C (centres undefined),inactive,–

# Experiment: qHTS assay to test for compound auto fluorescence at 460 nm (blue) in HEK293 cell free culture (AID 720681)
# Conditions: cell-free medium, autofluorescence 405/460 nm (blue); series mostly up to 91.3 µM
# Procedure, shortened: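 Compounds were added to cell-free DMEM with 10% FBS and fluorescence read directly. The blue channel used 405 nm excitation and 460 nm emission, with triamterene as the reference fluorophore.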
row,Structure (SMILES),outcome
1,N#Cc1c(Cl)cccc1Cl,inactive
2,CCC(=O)c1ccccc1,inactive
3,CCOC(=O)N(C)C(=O)CSP(=S)(OCC)OCC,inactive
4,CCC1(c2ccccc2)C(=O)NC(=O)NC1=O,inactive
5,ClC(Br)Br,inactive
6,CCNc1nc(NC(C)C)nc(OC)n1,inactive
7,O=CNC(N1CCN(C(NC=O)C(Cl)(Cl)Cl)CC1)C(Cl)(Cl)Cl (centres undefined),inactive
8,C=C(C)CN(CC)c1c([N+](=O)[O-])cc(C(F)(F)F)cc1[N+](=O)[O-],inactive
9,CCC1(c2ccccc2)C(=O)N=C(O)NC1=O (centres undefined),inactive
10,COP(N)(=S)Oc1ccccc1C(=O)OC(C)C (centres undefined),inactive
11,CN1C[C@@H](NS(=O)(=O)N(C)C)C[C@@H]2c3cccc4c3c(cn4C)C[C@H]21,inactive
12,CCOP(=S)(Oc1cnc(C(C)(C)C)nc1)OC(C)C (centres undefined),inactive
13,Clc1cccc(N2CCNCC2)c1,inactive
14,CC(C)CP(=S)(S)CC(C)C,inactive
15,CN(N=O)C(N)=O,inactive
16,N#CC(Cl)(Cl)Cl,inactive
17,C#C[C@]1(O)C=C[C@H]2[C@@H]3CCC4=CC(=O)CC[C@@H]4[C@H]3CC[C@@]21CC,inactive
18,Nc1ccccc1Cl,inactive
19,CN1CCC(O)(c2ccc(F)cc2)C(C(=O)c2ccc(F)cc2)C1 (centres undefined),inactive
20,ClCC(Cl)(Cl)Cl,inactive
21,CCC/C(=N\OCC)C1=C(O)CC(CC(C)SCC)CC1=O (centres undefined),inactive
22,Cc1cnc[nH]1,inactive
23,CCOC(=O)NC(=S)Nc1ccccc1NC(=S)NC(=O)OCC,inactive
24,O=C(N[C@H]1CN2CCC1CC2)c1cc2ccoc2cn1,inactive
25,CNC(=O)O/N=C(\C)SC,inactive
26,O=NN1CCN(N=O)CC1,inactive
27,CCS(=O)(=O)CCSP(=O)(OC)OC,inactive
28,CC(CC(C#N)(c1ccccc1)c1ccccc1)N(C)C (centres undefined),inactive

# Experiment: qHTS assay to test for compound auto fluorescence at 535 nm (green) in HEK293 cell free culture (AID 720682)
# Conditions: cell-free medium, green autofluorescence 485/535 nm, active compounds read high; series mostly up to 91.3 µM
# Procedure, shortened: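 Measurement is a direct plate read of green fluorescence (485 nm in, 535 nm out) after compound addition to serum-supplemented DMEM lacking cells, with fluorescein used to express intensities.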
row,Structure (SMILES),outcome
1,CCC(=O)c1ccccc1,inactive
2,CCOC(=O)N(C)C(=O)CSP(=S)(OCC)OCC,inactive
3,ClC(Br)Br,inactive
4,CCNc1nc(NC(C)C)nc(OC)n1,inactive
5,O=CNC(N1CCN(C(NC=O)C(Cl)(Cl)Cl)CC1)C(Cl)(Cl)Cl (centres undefined),inactive
6,C=C(C)CN(CC)c1c([N+](=O)[O-])cc(C(F)(F)F)cc1[N+](=O)[O-],inactive
7,CCC1(c2ccccc2)C(=O)N=C(O)NC1=O (centres undefined),inactive
8,COP(N)(=S)Oc1ccccc1C(=O)OC(C)C (centres undefined),inactive
9,CN1C[C@@H](NS(=O)(=O)N(C)C)C[C@@H]2c3cccc4c3c(cn4C)C[C@H]21,inactive
10,CCOP(=S)(Oc1cnc(C(C)(C)C)nc1)OC(C)C (centres undefined),inactive
11,Clc1cccc(N2CCNCC2)c1,inactive
12,CC(C)CP(=S)(S)CC(C)C,inactive
13,Cc1cc(C)nc(Nc2ccccc2)n1,inactive
14,N#CC(Cl)(Cl)Cl,inactive
15,C#C[C@]1(O)C=C[C@H]2[C@@H]3CCC4=CC(=O)CC[C@@H]4[C@H]3CC[C@@]21CC,inactive
16,Nc1ccccc1Cl,inactive
17,CN1CCC(O)(c2ccc(F)cc2)C(C(=O)c2ccc(F)cc2)C1 (centres undefined),inactive
18,ClCC(Cl)(Cl)Cl,inactive
19,CCC/C(=N\OCC)C1=C(O)CC(CC(C)SCC)CC1=O (centres undefined),inactive
20,Cc1cnc[nH]1,inactive
21,[O]=[Cd],inactive
22,C=C(C)[C@@H]1CC=C(C=O)CC1,inactive
23,O=C(N[C@H]1CN2CCC1CC2)c1cc2ccoc2cn1,inactive
24,CNC(=O)O/N=C(\C)SC,inactive
25,O=NN1CCN(N=O)CC1,inactive
26,CCS(=O)(=O)CCSP(=O)(OC)OC,inactive
